# Laboratory results: PubChem BioAssay AID1159580 (chemical genetic matrix, 2015)
# Several values for one entry are separate records, joined by “and”; a condition that tells them apart may be missing. Equal values may be shown once. Among all 5,500 compounds or so, about 2,000 (36%) were called active. Inconclusive results (about 18%) are left out. No stated cut-off is given here; in the data, active means normalized growth mostly below about 0.91 (no sharp cut-off); inconclusive means no clear call, values can overlap the other calls; inactive means mostly above about 0.92. This is one part of the list. Some compounds were tested as several samples or in several runs, with calls that do not always agree.
# Test: chemical genetic growth profiling, strain panel (AID 1159580);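 further: tested at 20 µM; growth read once vehicle control cultures reached saturation at 30 °C; 1 = growth at the plate median or of vehicle wells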
# Conditions: growth OD
compound,measurement,setting,value
CSc1ccc2c(c1)N(CCC1CCCCN1C)c1ccccc1S2 (stereo not given),normalized growth,"S. cerevisiae deletion strains, locus YJR075W, strain HOC1, stronger effect = lower value",0.823 (active)
same,normalized growth,"S. cerevisiae deletion strains, locus YKL009W, strain mrt4, stronger effect = lower value",0.978 (inactive)
same,normalized growth,"S. cerevisiae deletion strains, locus YKL068W, stronger effect = lower value",1.01 (inactive)
same,normalized growth,"S. cerevisiae deletion strains, locus YKL085W, strain MDH1 (second series), stronger effect = lower value",1 (inactive)
same,normalized growth,"S. cerevisiae deletion strains, locus YKL085W, strain MDH1, stronger effect = lower value",1 (inactive)
same,normalized growth,"S. cerevisiae deletion strains, locus YKL160W, strain elf1, stronger effect = lower value",0.937 (inactive)
same,normalized growth,"S. cerevisiae deletion strains, locus YKL190W, strain CNB1, stronger effect = lower value",0.0633 (active)
same,normalized growth,"S. cerevisiae deletion strains, locus YKR001C, strain vps1, stronger effect = lower value",0.0672 (active)
same,normalized growth,"S. cerevisiae deletion strains, locus YKR026C, strain gcn3, stronger effect = lower value",1.02 (inactive)
same,normalized growth,"S. cerevisiae deletion strains, locus YKR091W, strain srl3, stronger effect = lower value",1.03 (inactive)
same,normalized growth,"S. cerevisiae deletion strains, locus YLL001W, strain dnm1, stronger effect = lower value",0.964 (inactive)
same,normalized growth,"S. cerevisiae deletion strains, locus YLL026W, stronger effect = lower value",0.981 (inactive)
same,normalized growth,"S. cerevisiae deletion strains, locus YLL041C, strain sdh2, stronger effect = lower value",0.976 (inactive)
same,normalized growth,"S. cerevisiae deletion strains, locus YLR027C, strain aat2, stronger effect = lower value",0.946 (inactive)
same,normalized growth,"S. cerevisiae deletion strains, locus YLR039C, strain RIC1, stronger effect = lower value",0.175 (active)
same,normalized growth,"S. cerevisiae deletion strains, locus YLR058C, strain SHM2, stronger effect = lower value",0.0859 (active)
same,normalized growth,"S. cerevisiae deletion strains, locus YLR102C, strain apc9, stronger effect = lower value",0.176 (active)
same,normalized growth,"S. cerevisiae deletion strains, locus YLR113W, strain HOG1, stronger effect = lower value",0.996 (inactive)
same,normalized growth,"S. cerevisiae deletion strains, locus YLR221C, strain rsa3, stronger effect = lower value",0.932 (inactive)
same,normalized growth,"S. cerevisiae deletion strains, locus YLR258W, strain gsy2, stronger effect = lower value",0.941 (inactive)
same,normalized growth,"S. cerevisiae deletion strains, locus YLR262C, strain YPT6 (second series), stronger effect = lower value",1.1 (inactive)
same,normalized growth,"S. cerevisiae deletion strains, locus YLR262C, strain YPT6, stronger effect = lower value",0.155 (active)
same,normalized growth,"S. cerevisiae deletion strains, locus YLR268W, strain sec22, stronger effect = lower value",0.122 (active)
same,normalized growth,"S. cerevisiae deletion strains, locus YLR320W, strain mms22, stronger effect = lower value",1 (inactive)
same,normalized growth,"S. cerevisiae deletion strains, locus YLR330W, strain CHS5, stronger effect = lower value",0.0954 (active)
same,normalized growth,"S. cerevisiae deletion strains, locus YLR342W, strain FKS1 (second series), stronger effect = lower value",0.07 (active)
same,normalized growth,"S. cerevisiae deletion strains, locus YLR342W, strain FKS1, stronger effect = lower value",0.866 (active)
same,normalized growth,"S. cerevisiae deletion strains, locus YLR357W, strain rsc2, stronger effect = lower value",0.996 (inactive)
same,normalized growth,"S. cerevisiae deletion strains, locus YLR370C, strain arc18, stronger effect = lower value",0.962 (inactive)
same,normalized growth,"S. cerevisiae deletion strains, locus YLR371W, strain rom2, stronger effect = lower value",0.116 (active)
same,normalized growth,"S. cerevisiae deletion strains, locus YLR384C, strain iki3, stronger effect = lower value",0.984 (inactive)
same,normalized growth,"S. cerevisiae deletion strains, locus YLR418C, strain cdc73, stronger effect = lower value",0.155 (active)
same,normalized growth,"S. cerevisiae deletion strains, locus YML016C, strain PPZ1, stronger effect = lower value",0.0677 (active)
same,normalized growth,"S. cerevisiae deletion strains, locus YML032C, strain rad52, stronger effect = lower value",0.484 (active)
same,normalized growth,"S. cerevisiae deletion strains, locus YML120C, strain ndi1, stronger effect = lower value",0.971 (inactive)
same,normalized growth,"S. cerevisiae deletion strains, locus YML124C, strain tub3, stronger effect = lower value",0.282 (active)
same,normalized growth,"S. cerevisiae deletion strains, locus YMR058W, strain fet3, stronger effect = lower value",0.859 (active)
same,normalized growth,"S. cerevisiae deletion strains, locus YMR078C, strain ctf18, stronger effect = lower value",1.04 (inactive)
same,normalized growth,"S. cerevisiae deletion strains, locus YMR125W, strain sto1, stronger effect = lower value",0.95 (inactive)
same,normalized growth,"S. cerevisiae deletion strains, locus YMR129W, stronger effect = lower value",0.977 (inactive)
same,normalized growth,"S. cerevisiae deletion strains, locus YMR205C, strain PFK2, stronger effect = lower value",0.966 (inactive)
same,normalized growth,"S. cerevisiae deletion strains, locus YMR223W, strain ubp8, stronger effect = lower value",0.142 (active)
same,normalized growth,"S. cerevisiae deletion strains, locus YMR231W, strain pep5, stronger effect = lower value",0.32 (active)
same,normalized growth,"S. cerevisiae deletion strains, locus YMR263W, strain SAP30, stronger effect = lower value",0.569 (active)
same,normalized growth,"S. cerevisiae deletion strains, locus YMR307W, strain GAS1, stronger effect = lower value",0.123 (active) and 0.981 (inactive)
same,normalized growth,"S. cerevisiae deletion strains, locus YNL067W, strain RPL9B, stronger effect = lower value",0.221 (active)
same,normalized growth,"S. cerevisiae deletion strains, locus YNL071W, strain lat1, stronger effect = lower value",1.05 (inactive)
same,normalized growth,"S. cerevisiae deletion strains, locus YNL128W, strain TEP1, stronger effect = lower value",1 (inactive)
same,normalized growth,"S. cerevisiae deletion strains, locus YNL153C, strain GIM3, stronger effect = lower value",0.0926 (active)
same,normalized growth,"S. cerevisiae deletion strains, locus YNL175C, strain NOP13, stronger effect = lower value",1.07 (inactive)
same,normalized growth,"S. cerevisiae deletion strains, locus YNL183C, strain NPR1, stronger effect = lower value",0.944 (inactive)
same,normalized growth,"S. cerevisiae deletion strains, locus YNL197C, strain WHI3, stronger effect = lower value",1.05 (inactive)
same,normalized growth,"S. cerevisiae deletion strains, locus YNL209W, strain ssb2, stronger effect = lower value",0.856 (active)
same,normalized growth,"S. cerevisiae deletion strains, locus YNL224C, strain SQS1, stronger effect = lower value",1.11 [resistant] (active)
same,normalized growth,"S. cerevisiae deletion strains, locus YNL233W, strain BNI4, stronger effect = lower value",0.0906 (active)
same,normalized growth,"S. cerevisiae deletion strains, locus YNL248C, strain rpa49, stronger effect = lower value",0.978 (inactive)
same,normalized growth,"S. cerevisiae deletion strains, locus YNL250W, strain rad50, stronger effect = lower value",1 (inactive)
same,normalized growth,"S. cerevisiae deletion strains, locus YNL271C, strain bni1, stronger effect = lower value",1 (inactive)
same,normalized growth,"S. cerevisiae deletion strains, locus YNL298W, strain CLA4, stronger effect = lower value",1 (inactive)
same,normalized growth,"S. cerevisiae deletion strains, locus YNL307C, strain MCK1, stronger effect = lower value",0.1 (active)
same,normalized growth,"S. cerevisiae deletion strains, locus YNL322C, strain KRE1 (second series), stronger effect = lower value",1.04 (inactive)
same,normalized growth,"S. cerevisiae deletion strains, locus YNL322C, strain KRE1, stronger effect = lower value",0.0818 (active)
same,normalized growth,"S. cerevisiae deletion strains, locus YNR049C, strain mso1, stronger effect = lower value",0.968 (inactive)
same,normalized growth,"S. cerevisiae deletion strains, locus YNR052C, strain pop2, stronger effect = lower value",0.133 (active)
same,normalized growth,"S. cerevisiae deletion strains, locus YOL006C, strain TOP1, stronger effect = lower value",0.115 (active)
same,normalized growth,"S. cerevisiae deletion strains, locus YOL012C, strain htz1",0.211 (inactive)
same,normalized growth,"S. cerevisiae deletion strains, locus YOL147C, strain pex11, stronger effect = lower value",0.176 (active)
same,normalized growth,"S. cerevisiae deletion strains, locus YOR001W, strain rrp6, stronger effect = lower value",0.956 (inactive)
same,normalized growth,"S. cerevisiae deletion strains, locus YOR061W, strain CKA2, stronger effect = lower value",0.0575 (active)
same,normalized growth,"S. cerevisiae deletion strains, locus YOR069W, strain VPS5, stronger effect = lower value",0.36 (active)
same,normalized growth,"S. cerevisiae deletion strains, locus YOR070C, strain gyp1, stronger effect = lower value",0.948 (inactive)
same,normalized growth,"S. cerevisiae deletion strains, locus YOR080W, strain dia2, stronger effect = lower value",0.976 (inactive)
same,normalized growth,"S. cerevisiae deletion strains, locus YOR083W, strain WHI5 (second series), stronger effect = lower value",0.774 (active)
same,normalized growth,"S. cerevisiae deletion strains, locus YOR083W, strain WHI5, stronger effect = lower value",0.915 (inactive)
same,normalized growth,"S. cerevisiae deletion strains, locus YOR106W, strain vam3, stronger effect = lower value",0.88 (inactive)
same,normalized growth,"S. cerevisiae deletion strains, locus YOR136W, strain idh2, stronger effect = lower value",0.139 (active)
same,normalized growth,"S. cerevisiae deletion strains, locus YOR144C, strain elg1, stronger effect = lower value",0.541 (active)
same,normalized growth,"S. cerevisiae deletion strains, locus YOR184W, strain ser1, stronger effect = lower value",0.128 (active)
same,normalized growth,"S. cerevisiae deletion strains, locus YOR231W, strain MKK1, stronger effect = lower value",1 (inactive)
same,normalized growth,"S. cerevisiae deletion strains, locus YOR265W, strain rbl2, stronger effect = lower value",0.961 (inactive)
same,normalized growth,"S. cerevisiae deletion strains, locus YOR270C, strain vph1, stronger effect = lower value",0.866 (inactive)
same,normalized growth,"S. cerevisiae deletion strains, locus YOR290C, strain snf2, stronger effect = lower value",0.981 (inactive)
same,normalized growth,"S. cerevisiae deletion strains, locus YOR316C, strain cot1, stronger effect = lower value",0.132 (active)
same,normalized growth,"S. cerevisiae deletion strains, locus YPL051W, strain arl3, stronger effect = lower value",0.881 (active)
same,normalized growth,"S. cerevisiae deletion strains, locus YPL078C, strain atp4, stronger effect = lower value",0.989 (inactive)
same,normalized growth,"S. cerevisiae deletion strains, locus YPL106C, strain sse1, stronger effect = lower value",1.02 (inactive)
same,normalized growth,"S. cerevisiae deletion strains, locus YPL240C, strain hsp82, stronger effect = lower value",0.98 (inactive)
same,normalized growth,"S. cerevisiae deletion strains, locus YPL241C, strain CIN2, stronger effect = lower value",0.107 (active) and 0.972 (inactive)
same,normalized growth,"S. cerevisiae deletion strains, locus YPL256C, strain CLN2, stronger effect = lower value",0.975 (inactive)
same,normalized growth,"S. cerevisiae deletion strains, locus YPR119W, strain clb2, stronger effect = lower value",0.31 (active)
same,normalized growth,"S. cerevisiae deletion strains, locus YPR141C, strain kar3, stronger effect = lower value",1.02 (inactive)
same,normalized growth,"S. cerevisiae deletion strains, locus YPR163C, strain tif3, stronger effect = lower value",0.0768 (active)
same,normalized growth,"S. cerevisiae deletion strains, locus YPR167C, strain met16, stronger effect = lower value",0.196 (active)
same,normalized growth,"S. cerevisiae deletion strains, strain wtn01, stronger effect = lower value",0.0859 (active)
same,normalized growth,"S. cerevisiae strains, strain wild type, stronger effect = lower value",0.0579 (active)
